Experimental findings from PubChem BioAssay are described below.

Structures are written as SMILES. Where “and” joins values, the source holds several entries; their conditions need not be identical. Equal entries are not always repeated. Calls of active or inactive are those of the source.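 Rule for the calls, unless noted: active = luciferase signal above three times the same-plate solvent-only control wells; inactive = the rest.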

Mitogen-activated protein kinase 7 (Homo sapiens), sequence (Q13164 whole entry, looked up, the tested form may be a part): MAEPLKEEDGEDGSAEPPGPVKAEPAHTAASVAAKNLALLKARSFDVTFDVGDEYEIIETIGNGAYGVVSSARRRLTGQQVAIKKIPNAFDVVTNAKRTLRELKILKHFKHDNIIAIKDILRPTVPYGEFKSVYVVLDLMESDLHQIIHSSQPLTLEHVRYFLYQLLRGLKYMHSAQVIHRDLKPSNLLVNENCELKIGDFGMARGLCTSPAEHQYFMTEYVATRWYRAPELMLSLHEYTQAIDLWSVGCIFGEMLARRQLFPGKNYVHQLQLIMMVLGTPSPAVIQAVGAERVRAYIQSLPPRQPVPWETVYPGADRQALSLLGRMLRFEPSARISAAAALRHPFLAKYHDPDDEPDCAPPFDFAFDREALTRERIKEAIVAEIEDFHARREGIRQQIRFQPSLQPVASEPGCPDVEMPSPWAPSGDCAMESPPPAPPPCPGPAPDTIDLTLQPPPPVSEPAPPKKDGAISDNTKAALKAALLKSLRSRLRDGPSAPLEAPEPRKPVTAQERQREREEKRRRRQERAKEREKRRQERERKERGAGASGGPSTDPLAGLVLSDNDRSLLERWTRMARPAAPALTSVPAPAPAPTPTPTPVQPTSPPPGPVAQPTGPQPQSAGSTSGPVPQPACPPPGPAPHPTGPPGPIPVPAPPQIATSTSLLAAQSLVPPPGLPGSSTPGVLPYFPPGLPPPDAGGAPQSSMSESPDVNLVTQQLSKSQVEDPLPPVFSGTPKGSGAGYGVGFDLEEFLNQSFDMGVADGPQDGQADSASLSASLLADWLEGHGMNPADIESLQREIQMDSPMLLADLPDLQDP
NAD(+) hydrolase SARM1 (Homo sapiens), sequence (Q6SZW1 whole entry, looked up): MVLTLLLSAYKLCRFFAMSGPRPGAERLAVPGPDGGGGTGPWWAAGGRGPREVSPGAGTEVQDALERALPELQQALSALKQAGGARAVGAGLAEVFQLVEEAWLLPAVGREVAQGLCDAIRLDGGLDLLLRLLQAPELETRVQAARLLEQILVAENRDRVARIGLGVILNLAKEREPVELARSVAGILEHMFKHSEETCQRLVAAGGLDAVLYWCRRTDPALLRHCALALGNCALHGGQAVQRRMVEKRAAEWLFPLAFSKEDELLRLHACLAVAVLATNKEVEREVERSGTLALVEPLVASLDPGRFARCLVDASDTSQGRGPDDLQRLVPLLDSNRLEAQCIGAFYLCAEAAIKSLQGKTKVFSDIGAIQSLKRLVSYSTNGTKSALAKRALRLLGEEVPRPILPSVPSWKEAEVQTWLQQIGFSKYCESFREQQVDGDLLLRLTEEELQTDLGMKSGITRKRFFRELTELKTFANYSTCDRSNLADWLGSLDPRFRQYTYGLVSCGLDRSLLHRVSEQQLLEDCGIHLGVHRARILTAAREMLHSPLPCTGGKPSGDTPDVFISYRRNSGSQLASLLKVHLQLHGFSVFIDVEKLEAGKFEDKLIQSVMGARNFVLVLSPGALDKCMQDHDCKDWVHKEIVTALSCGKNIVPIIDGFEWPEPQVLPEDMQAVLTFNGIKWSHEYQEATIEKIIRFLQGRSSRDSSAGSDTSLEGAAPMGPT

Tested on in one experiment: not listed separately
Description: chitosan synthesis blockers in C. neoformans – flow cytometry, Cibacron Brilliant Red staining (AID 1347148; call rule not given here;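 note: compound exposure lasted three days at 37 degrees C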). Particulars: Cryptococcus neoformans chitosan, stronger effect = lower value; at 10 µM unless noted.
On to `CCCC(=O)Nc1ncnc2c1ncn2[C@@H]1O[C@@H]2COP(=O)(O)O[C@H]2[C@H]1OC(=O)CCC`, for which the fold fluorescence is 10.2 [at 101.8 µM] (inactive).
The same measure, in the same setting: as for `O=C(O)c1cc([N+](=O)[O-])ccc1NCCCc1ccccc1`, the figure is 4.56 [at 166.5 µM] (inactive); as for `NC(=O)c1cccc(N)c1`, 5.59 [at 367.2 µM] (inactive).

Tested on in a further experiment: not listed separately
Description: blockers of cellular phospholipid synthesis – cell-based, LOPAC library, screen 4, primary screen (AID 1347384; call rule not given here). Particulars: animal cells, phospholipid biosynthesis inhibition screen; at 10 µM.
As for `O=c1c(-c2ccc(O)cc2)coc2cc(O)ccc12`, the outcome was inactive.
Take `CCN1CCCC1CNC(=O)c1cc(S(N)(=O)=O)ccc1OC` (stereo not drawn): the molecule was called inactive.
On the same count and under the same terms, to `CCOC(=O)C1=C(O)C(=O)N(Cc2ccccc2)C1` belongs “inactive”; to `O=C(O)c1cc([N+](=O)[O-])ccc1NCCCc1ccccc1`, “inactive”; to `CC(CCc1ccc(O)cc1)NCCc1ccc(O)c(O)c1` (stereo not drawn), “inactive”.
Same read-out and setting: as for `NC(=O)c1cccc(N)c1`, the entry is “inactive”.

Tested on in the next experiment: not listed separately
Description: MELAS cybrid and Rieske KO viability enhancers – cell-based, MELAS cybrids, Rieske KO mouse fibroblasts, CellTiter-Glo, primary screen (AID 1508586;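 active = mean z-score across replicates of 1.96 or higher in either the MELAS or the Rieske mutant cell line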;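 note: z relative to plate mean and SD of compound and empty wells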). Particulars: MELAS cybrid survival, low glucose, CellTiter-Glo 48 h; stronger effect = higher value. (In general: ATP-based viability assays read luminescence as a measure of living cells.)
In the case of `O=c1c(-c2ccc(O)cc2)coc2cc(O)ccc12`, the z-score is -0.189 (inactive).
On the same count and under the same terms, as for `CCN1CCCC1CNC(=O)c1cc(S(N)(=O)=O)ccc1OC` (stereo not drawn), the figure is -0.0383 (inactive) and -0.359 (inactive); as for `CC(CCc1ccc(O)cc1)NCCc1ccc(O)c(O)c1` (stereo not drawn), 0.557 (inactive) and -0.473 (inactive); as for `NC(=O)c1cccc(N)c1`, -0.453 (inactive) and -0.332 (inactive).

Staying with this experiment, now noted: Rieske KO mouse fibroblast survival, low glucose, CellTiter-Glo 72 h.
On to `O=c1c(-c2ccc(O)cc2)coc2cc(O)ccc12`, for which the z-score was -0.724.
The same measure, in the same setting: to `CCN1CCCC1CNC(=O)c1cc(S(N)(=O)=O)ccc1OC` (stereo not drawn) belongs 0.0677 and 0.0684; to `CC(CCc1ccc(O)cc1)NCCc1ccc(O)c(O)c1` (stereo not drawn), -0.00496 and 0.199; to `NC(=O)c1cccc(N)c1`, 0.178 and -0.721.

A further experiment concerns the target NAD(+) hydrolase SARM1 (Homo sapiens) (UniProt Q6SZW1). The experiment can be described thus: blocking NAD cleavage by SARM1 SAM-TIR – cell lysate, NAD-Glo luminescence (AID 1508614;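 active = compound whose remaining NAD level is above about 45 nM, limit read from the data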;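 note: higher remaining NAD means stronger inhibition of SARM1 NADase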). Particulars: SAM-TIR HEK293T lysate NADase, at 1 µM, stronger effect = higher value.
Regarding `CCCC(=O)Nc1ncnc2c1ncn2[C@@H]1O[C@@H]2COP(=O)(O)O[C@H]2[C@H]1OC(=O)CCC`, the remaining NAD is 10 nM (inactive).
Same read-out and setting: as for `CCN1CCCC1CNC(=O)c1cc(S(N)(=O)=O)ccc1OC` (stereo not drawn), the figure is 10 nM (inactive); as for `CC(CCc1ccc(O)cc1)NCCc1ccc(O)c(O)c1` (stereo not drawn), 10 nM (inactive).

A further experiment concerns the target Mitogen-activated protein kinase 7 (Homo sapiens) (UniProt Q13164). Description: Gal4-ERK5 driven luciferase induction – cell-based, HTS, primary screen (AID 1508626).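 Note: luciferase driven by Gal4-ERK5 fusion binding five Gal4 sites before minimal TATA.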 Particulars: HeLa Gal4-ERK5 transactivation, 18 h, at 5 µM, stronger effect = higher value.
Turning to `O=C(O)c1cc2ccccc2[nH]1`, the luciferase signal was 36 AU (inactive).
The same measure, in the same setting: as for `O=c1c(-c2ccc(O)cc2)coc2cc(O)ccc12`, the figure is 120 AU (inactive).
The same measure, in the same setting: to `O=C(/C=C/c1ccccc1)c1ccc(O[C@@H]2O[C@H](CO)[C@@H](O)[C@H](O)[C@H]2O)cc1O` belongs 76 AU (inactive); to `CC(C)=CCc1c2c(c3occ(-c4ccc(O)cc4)c(=O)c3c1O)C=CC(C)(C)O2`, 392 AU (active); to `N#Cc1ccc2c(c1)N(CCCN1CCC(O)CC1)c1ccccc1S2`, 96 AU (inactive).
The same measure, in the same setting: as for `CON`, the figure is 124 AU (inactive); as for `CC(C)=CCc1c2c(c3occ(-c4ccc(O)c(O)c4)c(=O)c3c1O)C=CC(C)(C)O2`, 108 AU (inactive).
Regarding `CC(C)=CCOc1cc2oc(=O)ccc2cc1O`, the luciferase signal was 36 AU (inactive).
Still for that read-out and setting: as for `C=C(C)[C@H]1COc2cc3oc(=O)ccc3cc2O1`, the figure is 44 AU (inactive).
Still for that read-out and setting: as for `O=C1C=CC(=C(c2ccc(O)cc2)c2ccc(O)cc2)C=C1`, the figure is 148 AU (inactive); as for `NC1=NCCN1CC(=O)O`, 48 AU (inactive); as for `C[C@@]12C(=O)OC(=O)[C@]1(C)[C@H]1CC[C@@H]2O1`, 52 AU (inactive).
Regarding `CC(=O)c1c(O)c(C)c(O)c2c1OC1=CC(=O)C(C(C)=O)C(=O)C12C` (stereo not drawn), the luciferase signal was 80 AU (inactive).
The same measure, in the same setting: to `CC(=O)N[C@@H]1[C@@H](O)[C@H](O)[C@@H](CO)O[C@H]1O` belongs 64 AU (inactive); to `CCCC(=O)Nc1ncnc2c1ncn2[C@@H]1O[C@@H]2COP(=O)(O)O[C@H]2[C@H]1OC(=O)CCC`, 68 AU (inactive).
On the same count and under the same terms, as for `CCN1CCCC1CNC(=O)c1cc(S(N)(=O)=O)ccc1OC` (stereo not drawn), the figure is 56 AU (inactive); as for `COC1=CC(=O)C=C(OC)C1=O`, 112 AU (inactive).
Still for that read-out and setting: to `C#CCCCCCCCCCCCC(O)CC(O)CO` (stereo not drawn) belongs 52 AU (inactive); to `COc1c2ccoc2nc2c(OC)c(OCC(O)C(C)(C)O)ccc12` (stereo not drawn), 28 AU (inactive); to `NC1(C(=O)O)CCCC1`, 76 AU (inactive).
With `COc1ccc2c(=O)c(CC(=O)O)coc2c1`, the luciferase signal was 60 AU (inactive).
The same measure, in the same setting: as for `COc1ccc(-c2coc3cc(O)ccc3c2=O)c(O)c1O`, the figure is 16 AU (inactive); as for `O=c1[nH]c2cc(Cl)c(Cl)cc2[nH]c1=O`, 40 AU (inactive).
With `COc1c2c(cc3occ(-c4ccc5c(c4)OCO5)c(=O)c13)OC(C)(C)C=C2`, the luciferase signal was 60 AU (inactive).
Same read-out and setting: to `O=C1c2ccc(O)c(O)c2C(=O)c2c(O)ccc(O)c21` belongs 76 AU (inactive).
Same read-out and setting: as for `O=C(O)c1cc(=O)c2cccc(O)c2[nH]1`, the figure is 100 AU (inactive).
On the same count and under the same terms, as for `COc1c2ccoc2c(OC)c2oc(=O)ccc12`, the figure is 432 AU (active); as for `CC(=O)O[C@@H]1CC2C(C)(C)[C@H](O)CC[C@]2(C)C2CC[C@@]3(C)[C@H](c4ccoc4)OC(=O)C4OC43[C@@]21C` (stereo partly drawn), 36 AU (inactive).
Consider `COc1cc(OC)c2ccc(=O)oc2c1`, for which the luciferase signal is 64 AU (inactive).
`CC(CCc1ccc(O)cc1)NCCc1ccc(O)c(O)c1` (stereo not drawn): the luciferase signal was 56 AU (inactive).
Take `NC(=O)c1cccc(N)c1`: the luciferase signal was 104 AU (inactive).
Same read-out and setting: as for `COc1c(OC)c2occc2c2oc(=O)ccc12`, the figure is 28 AU (inactive); as for `CC1(C)CC2C1CCC1(C)OC1CCC2(C)O` (stereo not drawn), 620 AU (active).
